# USP2a inh: inhibitors of human ubiquitin-specific protease USP2a; 330,000 compounds, 0.01% hits; USP2 core, Ub-CHOP2 coupled fluorogenic reporter, 485/531; Potency, µM (highest dose often 38.3 µM), hits mostly inhibitors
#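 Cell-free coupled assay: 10nM USP2 core preincubated 30min RT with compound in Tris-HCl pH 8.0/CaCl2/CHAPS buffer, then 25nM Ub-CHOP2 and 25nM reporter substrate; fluorescence (Ex 485/Em 531) read after 60min RT, normalized to NEM inhibition, concentration-response curves fitted.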
# USP1 inh: inhibitors of human USP1/UAF1 deubiquitinase | O94782 | recombinant USP1/UAF1, Ub-Rhodamine cleavage fluorescence | Potency, µM (highest dose often 57.1 µM), usual class: inhibitors | 390,000 compounds, 0.23% hits | AID 743255; further: nearly all actives have a fitted effect of over 60% in size
# Target sequence (O94782 whole entry, looked up): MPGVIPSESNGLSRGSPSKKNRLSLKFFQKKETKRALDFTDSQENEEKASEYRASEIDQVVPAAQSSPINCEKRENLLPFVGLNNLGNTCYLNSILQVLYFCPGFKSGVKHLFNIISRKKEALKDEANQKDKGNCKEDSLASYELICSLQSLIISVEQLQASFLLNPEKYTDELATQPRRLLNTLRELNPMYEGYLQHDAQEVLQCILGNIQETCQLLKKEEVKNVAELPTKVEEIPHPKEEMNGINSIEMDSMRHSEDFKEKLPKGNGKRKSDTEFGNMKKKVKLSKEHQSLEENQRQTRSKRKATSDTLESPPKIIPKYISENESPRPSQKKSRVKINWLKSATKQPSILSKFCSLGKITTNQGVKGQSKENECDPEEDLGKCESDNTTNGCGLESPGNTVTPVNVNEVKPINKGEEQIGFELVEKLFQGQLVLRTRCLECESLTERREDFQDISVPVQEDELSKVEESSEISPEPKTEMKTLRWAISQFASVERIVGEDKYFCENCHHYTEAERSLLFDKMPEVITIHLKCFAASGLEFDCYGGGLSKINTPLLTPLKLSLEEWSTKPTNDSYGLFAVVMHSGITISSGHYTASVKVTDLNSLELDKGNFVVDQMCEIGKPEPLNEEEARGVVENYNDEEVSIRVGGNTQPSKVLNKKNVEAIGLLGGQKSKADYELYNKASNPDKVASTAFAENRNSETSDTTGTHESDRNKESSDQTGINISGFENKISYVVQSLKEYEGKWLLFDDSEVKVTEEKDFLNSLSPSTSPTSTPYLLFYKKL
#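 High-throughput fluorogenic screen: 1nM USP1/UAF1 complex, Ub-Rho substrate 150nM final, 50mM HEPES pH 7.8 with 0.5mM EDTA, 0.1 mg/ml BSA, 1mM TCEP and 0.01% Tween-20.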
# ATXN2 expr inh: ATXN2 expression inhibition; 360,000 compounds, 0.72% hits; Potency, µM (titrated, usually from 57 µM), usual class: inhibitors; HEK-293 ATXN2-luciferase reporter, luminescence, 24 h; further: nearly all actives have a fitted effect of over 55% in size
#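 ATXN2-luciferase reporter cells (luciferase flanked by upstream and downstream ATXN2 gene portions) were treated 24 h at 37 °C with compounds at up to 57 uM. SteadyGlo luminescence gave expression; GF-AFC fluorescence gave viability.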
# IL1B secr inh: inhibitors of inflammasome signaling (IL-1 beta secretion) | THP-1 LPS/ATP IL-1B secretion, AlphaLISA, 16 h; stronger effect = lower value | 360,000 compounds, 4.7% hits | activity change, % at 57.5 µM; in the data active means activity change below about -50%; inconclusive means mostly about -30% to -49%
#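 Secreted IL-1B measured by AlphaLISA bead assay after 16 h compound exposure of THP-1 cells; compounds (final up to 57.5 uM) added 1 h before LPS (250 ng/mL) and ATP (1.25 mM) stimulation; lower signal means less secretion.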
# S2 tox: reduces viability in counter-screen for ATXN expression inhibitors; S2 cells (HEK-293 line with an ATXN2-luciferase reporter) viability, CellTiter-Fluor protease fluorescence, 24 h; Potency, µM (series often up to 56.7 µM), most hits filed as cytotoxic; 400,000 compounds, 0.49% hits; further: nearly all actives have a fitted effect of over 40% in size
# A number is an active result; i = inactive; ? = inconclusive; nt = no result shown. In the library only some 4.8% were active in any assay of this set; here they are far more common. Unless noted, the call rests on the fitted dose curve; in most records, active means well fitted curve in the direction sought with a large enough effect; inconclusive means small, poorly fitted or top-dose-only effect, or another doubt; inactive means no such curve, though single readings can be large; an effect the other way counts as inactive or inconclusive.
SMILES,USP2a inh,USP1 inh,ATXN2 expr inh,IL1B secr inh,S2 tox
COc1ccc(Cl)c2sc(N(CCN(C)C)C(=O)CCS(=O)(=O)c3ccc(C)cc3)nc12,i,i,i,i,?
CCCNC(=O)c1cc(C2CCCCN2S(=O)(=O)c2ccccc2)on1 (stereo not drawn),nt,nt,i,i,i
CN(c1ccccc1)c1ccc(/C=C(\C#N)c2nnc3n2CCCCC3)cc1[N+](=O)[O-],i,i,i,-106,i
Cc1c(Cl)cccc1NC(=S)NCC1COc2ccccc2O1 (stereo not drawn),i,i,i,-68,i
CCOC(=O)/C(=N/Nc1ccc(OC)cc1)N1CCCc2ccccc21,i,i,i,-53.0,i
Cc1ccc(SCCC(=O)N(C)CC(=O)Nc2c(C)cccc2C)cc1,i,i,i,i,i
Cc1ccc(-c2csc(N3CCN(c4cc5c(cc4Cl)nc(-c4ccncc4)n5CCN4CCCCC4)CC3)n2)cc1,i,i,i,-59.1,i
CCOc1cc(C)ccc1OCc1nnc(SCC(=O)c2cccc([N+](=O)[O-])c2)n1C,i,i,i,-51,i
COc1ccc(-c2cc3nc(-c4ccc(Br)cc4)cc(C(F)(F)F)n3n2)cc1,nt,i,i,nt,i
COc1cccc(C2(CC(=O)N3CCN(c4ccccc4O)CC3)CC(=O)N(C3CCCC3)C2=O)c1 (stereo not drawn),nt,nt,nt,nt,i
CCCNC(=O)N(C)C[C@@H]1Oc2cc(Br)ccc2S(=O)(=O)N([C@@H](C)CO)C[C@H]1C,nt,i,i,i,i
N#CCCN(C(=O)COC(=O)c1cc(=O)c2ccccc2o1)c1ccccc1,i,i,i,i,i
CN1C2=NCCN2C(=O)c2cc(Cl)ccc21,i,i,i,i,i
Cc1csc(SCC(=O)NCC2Cc3cc(-c4cncnc4)ccc3O2)n1 (stereo not drawn),nt,nt,nt,nt,i
CCN(c1ccccc1)S(=O)(=O)c1cc(C(=O)Nc2ccc(F)c(F)c2)ccc1F,i,i,?,-89,?
CC(C)(C)c1cc(NC(=O)Nc2ccc(Cl)cc2Cl)no1,i,i,i,i,i
Cn1c(Oc2ccc(Cl)cc2)c(C=O)c2ccccc21,i,i,i,-94.8,i
O=C(C[C@@H]1C/C=C\CC[C@H](Cc2ccc(F)cc2)C(=O)OC[C@@H]2CCCN2C1=O)N[C@H](CO)Cc1ccccc1,i,i,?,i,?
CC(=O)Nc1nc2ccccc2n1Cc1ccc(Cl)cc1,i,?,18µM,i,25µM
CCOC(=O)C1(CCOc2ccccc2)CCN(Cc2ccc(OCCO)cc2)CC1,i,i,i,?,i
Cc1ccc(S(=O)(=O)N2CC(O)C2)cc1,i,i,i,i,i
CCOC(=O)C1=CN(Cc2cccc(F)c2)S(=O)(=O)N(CC)C1c1ccc(Br)cc1F (stereo not drawn),i,i,i,i,i
Cc1ccc(C)c(-n2c3nc(=O)[nH]c(=O)c-3cc3cc([N+](=O)[O-])ccc32)c1,i,?,?,-99,?
O=C(Nc1nc2cc(Cl)ccc2s1)C1CCCN(S(=O)(=O)c2cccc3cccnc23)C1 (stereo not drawn),i,i,17.8µM,i,?
COC(=O)c1c(NC(=O)c2cccc(S(=O)(=O)N3CCN(C)CC3)c2)sc(C)c1C,i,i,i,-77,i
SMILES,USP2a inh,USP1 inh,ATXN2 expr inh,IL1B secr inh,S2 tox
COc1ccc(S(=O)(=O)N2CCC(C(=O)NCc3ccncc3)CC2)cc1,i,i,i,i,i
O=c1oc2ccccc2nc1/C=C(O)/C=C/c1ccc(F)cc1,i,?,i,i,i
CC1=C(C(=O)N(C(C)C)C(C)C)CC(CC(=O)NC2CCCC2)C(=O)N1Cc1ccc(C(C)(C)C)cc1 (stereo not drawn),nt,nt,?,-68,?
OCC1(Cc2ccc(Cl)cc2)CCN(CC2CC=CCC2)CC1 (stereo not drawn),i,i,i,-61.7,i
S=C(NCC1CCCCC1)Nc1ccc(Oc2ccccc2)cc1,i,i,?,-77.1,?
Cc1ccc(-c2ccc(=O)n(Cc3cccc(Br)c3)n2)cc1,i,i,i,-78,i
CC1=C(C(=O)N2CCCCCC2)CC(CC(=O)NCCCN(C)C)C(=O)N1Cc1ccc(F)cc1 (stereo not drawn),nt,nt,i,i,i

# Bioassay records as filed in PubChem.
